Assay results reported in publication PMC5700166.
Residue numbers refer to the chain shown, from its start.

Legend:
Experiment in all cases: protein-binding microarray (PBM); PBM: ~300 nM protein, 6 mM HEPES pH 7.8, 80 mM KCl, 0.5 mM EDTA, 0.5 mM EGTA, 6% glycerol, 35 ng/ul poly-dIdC, 1% milk, 1 h, room temperature; Ap Aiptasia and Nv Nematostella (sea anemones) / Co Capsaspora / Aq Amphimedon (sponge) / Dm Drosophila / Hu human; RHD is the Rel homology domain; high values mean tight binding
Conditions in all cases: dsDNA, one strand shown
GST-Ap-NF-kB RHD = biological target: T1, GST-Ap-NF-kB RHD (Exaiptasia pallida (Aiptasia), UniProt A0A913YAJ5 2-422)
T1 sequence: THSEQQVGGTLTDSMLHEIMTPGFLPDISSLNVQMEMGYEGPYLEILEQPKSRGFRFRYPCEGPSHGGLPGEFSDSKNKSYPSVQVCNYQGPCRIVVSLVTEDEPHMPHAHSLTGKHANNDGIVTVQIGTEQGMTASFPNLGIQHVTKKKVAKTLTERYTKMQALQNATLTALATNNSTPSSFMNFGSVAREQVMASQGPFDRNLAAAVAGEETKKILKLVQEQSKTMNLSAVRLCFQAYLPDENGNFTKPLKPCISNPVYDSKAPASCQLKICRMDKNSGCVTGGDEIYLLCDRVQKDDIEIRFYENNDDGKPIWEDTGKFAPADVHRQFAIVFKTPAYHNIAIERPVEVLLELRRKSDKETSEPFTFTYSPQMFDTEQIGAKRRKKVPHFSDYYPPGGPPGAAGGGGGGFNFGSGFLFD

[1] = biological target: T2, GST-Nv-NF-kB (Cys allele) (Nematostella vectensis, UniProt E5G601 2-411)
T2 sequence: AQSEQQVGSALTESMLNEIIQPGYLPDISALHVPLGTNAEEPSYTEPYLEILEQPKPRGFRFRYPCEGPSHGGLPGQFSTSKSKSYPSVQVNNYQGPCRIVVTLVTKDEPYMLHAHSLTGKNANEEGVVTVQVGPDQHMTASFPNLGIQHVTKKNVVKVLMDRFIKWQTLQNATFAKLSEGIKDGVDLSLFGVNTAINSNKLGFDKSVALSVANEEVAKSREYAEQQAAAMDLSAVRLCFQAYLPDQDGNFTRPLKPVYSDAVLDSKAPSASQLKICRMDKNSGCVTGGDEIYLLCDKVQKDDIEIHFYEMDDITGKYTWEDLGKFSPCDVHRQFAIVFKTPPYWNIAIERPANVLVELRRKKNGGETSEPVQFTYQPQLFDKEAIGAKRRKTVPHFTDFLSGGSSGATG

[2] = biological target: T3, GST-Nv-NF-kB (Ser allele) (Nematostella vectensis, UniProt A7UNT2 2-411)
T3 sequence: T2 sequence with Q21R, C66S, S207N, E215Q, V217A, E225K, A268E, D399E

GST-Co-NF-kB = biological target: T4, GST-Co-NF-kB (Capsaspora owczarzaki, UniProt F1ARL5 200-546)
T4 sequence: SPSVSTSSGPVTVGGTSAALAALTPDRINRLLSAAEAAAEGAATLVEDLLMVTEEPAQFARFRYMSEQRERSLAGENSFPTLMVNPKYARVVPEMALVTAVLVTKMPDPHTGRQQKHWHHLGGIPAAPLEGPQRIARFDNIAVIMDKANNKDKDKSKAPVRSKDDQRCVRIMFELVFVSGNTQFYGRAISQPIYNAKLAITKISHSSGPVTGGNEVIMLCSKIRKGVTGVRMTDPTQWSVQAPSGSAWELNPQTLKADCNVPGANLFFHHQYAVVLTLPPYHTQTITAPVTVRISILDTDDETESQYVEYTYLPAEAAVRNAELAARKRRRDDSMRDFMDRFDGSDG

GST-Dm-Relish = biological target: T5, GST-Dm-Relish (Drosophila melanogaster, UniProt Q94527 99-473)
T5 sequence: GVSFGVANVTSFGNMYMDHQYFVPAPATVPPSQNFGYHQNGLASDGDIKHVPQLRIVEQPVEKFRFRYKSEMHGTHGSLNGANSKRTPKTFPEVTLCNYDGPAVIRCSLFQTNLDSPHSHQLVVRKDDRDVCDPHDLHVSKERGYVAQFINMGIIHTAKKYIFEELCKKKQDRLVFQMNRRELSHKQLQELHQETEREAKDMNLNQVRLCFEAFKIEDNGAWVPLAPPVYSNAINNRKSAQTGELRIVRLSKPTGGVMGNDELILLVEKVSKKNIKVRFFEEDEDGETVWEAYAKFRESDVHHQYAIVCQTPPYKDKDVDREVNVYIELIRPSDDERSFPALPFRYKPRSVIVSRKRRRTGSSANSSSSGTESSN

GST-Aq-NF-kB = biological target: T6, GST-Aq-NF-kB (Amphimedon queenslandica, UniProt A9Y5G7 2-389)
T6 sequence: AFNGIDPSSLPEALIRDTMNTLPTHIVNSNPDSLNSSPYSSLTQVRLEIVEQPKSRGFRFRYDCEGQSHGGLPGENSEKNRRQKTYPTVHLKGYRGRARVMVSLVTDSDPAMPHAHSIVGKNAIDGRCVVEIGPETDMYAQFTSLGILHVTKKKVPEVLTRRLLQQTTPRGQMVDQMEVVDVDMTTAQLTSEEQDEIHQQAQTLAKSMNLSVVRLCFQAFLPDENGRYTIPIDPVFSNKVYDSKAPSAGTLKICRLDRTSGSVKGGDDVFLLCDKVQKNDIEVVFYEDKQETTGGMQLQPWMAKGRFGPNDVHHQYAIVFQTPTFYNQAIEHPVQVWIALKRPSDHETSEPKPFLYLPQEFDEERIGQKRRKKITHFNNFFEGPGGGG

GST-Hu-p50 = GST-Hu-p50 (Homo sapiens, UniProt P19838 7-356)
Chain of GST-Hu-p50 (P19838 7-356): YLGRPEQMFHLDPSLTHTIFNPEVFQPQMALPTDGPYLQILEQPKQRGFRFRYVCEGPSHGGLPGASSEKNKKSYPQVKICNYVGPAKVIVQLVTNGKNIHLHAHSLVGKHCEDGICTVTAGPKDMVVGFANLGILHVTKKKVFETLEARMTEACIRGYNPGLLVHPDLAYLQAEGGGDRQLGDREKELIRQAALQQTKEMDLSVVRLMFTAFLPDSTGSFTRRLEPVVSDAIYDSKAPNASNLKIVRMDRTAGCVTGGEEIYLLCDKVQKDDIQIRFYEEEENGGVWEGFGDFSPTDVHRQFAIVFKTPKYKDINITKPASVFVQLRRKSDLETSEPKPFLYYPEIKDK

| Sequence | binding signal (GST-Ap-NF-kB RHD) [z-score] | binding signal [1] [z-score] | binding signal [2] [z-score] | binding signal (GST-Co-NF-kB) [z-score] | binding signal (GST-Dm-Relish) [z-score] | binding signal (GST-Aq-NF-kB) [z-score] | binding signal (GST-Hu-p50) [z-score] |
| --- | --- | --- | --- | --- | --- | --- | --- |
| CCGATTAACATCAAGGGAAATCCTGATGTTAATCGGGTCTTGATTCGCTTGACGCTGCTG | 5.35 | 7.47 | 6.52 | 3.33 | 6.05 | 6.57 | 4.65 |
| CCGATTAACATCACTGTTTCCCCTGATGTTAATCGGGTCTTGATTCGCTTGACGCTGCTG | 5.28 | 7.06 | 9.29 | 7.92 | 2.5 | 4.25 | 4.88 |
| CCGATTAACATCAGGGGAATACCTGATGTTAATCGGGTCTTGATTCGCTTGACGCTGCTG | 9.84 | 11.8 | 10.1 | 5.97 | 9.67 | 10.5 | 6.93 |
| CCGATTAACATCAAATCCCCCCATGATGTTAATCGGGTCTTGATTCGCTTGACGCTGCTG | 7.89 | 6.31 | 6.65 | 7.39 | 7.66 | 6.36 | 6.55 |
| CCGATTAACATCAAGGAGTTCCCTGATGTTAATCGGGTCTTGATTCGCTTGACGCTGCTG | 3.02 | 2.29 | 1.06 | 1.52 | 5.39 | 4.24 | 2.1 |
| CCGATTAACATCAAAACCCCCCCTGATGTTAATCGGGTCTTGATTCGCTTGACGCTGCTG | 8.72 | 6.19 | 6.72 | 6.13 | 9.97 | 7.1 | 6.53 |
| CCGATTAACATCAATCTCCCCCCTGATGTTAATCGGGTCTTGATTCGCTTGACGCTGCTG | 7.54 | 5.24 | 7.29 | 8.72 | 4.23 | 5.63 | 6.63 |
| CCGATTAACATCAGGGAATCTACTGATGTTAATCGGGTCTTGATTCGCTTGACGCTGCTG | 2.43 | 3.44 | 3.68 | 1.94 | 4.76 | 4.82 | 2.96 |
| CCGATTAACATCAGGGGCAGTACTGATGTTAATCGGGTCTTGATTCGCTTGACGCTGCTG | 2.61 | 1.84 | 1.28 | 1.64 | 3.44 | 4.35 | 2.94 |
| CCGATTAACATCACGGCATTCCCTGATGTTAATCGGGTCTTGATTCGCTTGACGCTGCTG | 2 | 2.64 | 2.35 | 1.73 | 2.31 | 3.81 | 1.4 |
| CCGATTAACATCAATTTCCCCCCTGATGTTAATCGGGTCTTGATTCGCTTGACGCTGCTG | 7.89 | 7.68 | 8.79 | 11.5 | 6.02 | 6.64 | 6.75 |
| CCGATTAACATCACAAAATCCCCTGATGTTAATCGGGTCTTGATTCGCTTGACGCTGCTG | 9.85 | 10.8 | 12.8 | 5.11 | 9.67 | 8 | 8.07 |
| CCGATTAACATCAGGGAATGTTATGATGTTAATCGGGTCTTGATTCGCTTGACGCTGCTG | 2.55 | 4.38 | 3.78 | 2.75 | 1.85 | 5.04 | 3.32 |
| CCGATTAACATCAGGGGGAAACCTGATGTTAATCGGGTCTTGATTCGCTTGACGCTGCTG | 8.24 | 8.06 | 9.71 | 9.35 | 7.54 | 7.94 | 7.23 |
| CCGATTAACATCAGGGGGGTTAATGATGTTAATCGGGTCTTGATTCGCTTGACGCTGCTG | 4.64 | 4.44 | 4.14 | 3.92 | 6.25 | 4.51 | 4.97 |
| CCGATTAACATCAATTTCCCAGGTGATGTTAATCGGGTCTTGATTCGCTTGACGCTGCTG | 2.16 | 2.4 | 3.53 | 3.41 | 1.61 | 2.15 | 3.21 |
| CCGATTAACATCAGGGGGCTATATGATGTTAATCGGGTCTTGATTCGCTTGACGCTGCTG | 3.62 | 3.23 | 2.2 | 1.85 | 2.75 | 3.69 | 3.35 |
| CCGATTAACATCACACTTTCCCCTGATGTTAATCGGGTCTTGATTCGCTTGACGCTGCTG | 6.32 | 6.92 | 8.7 | 7.06 | 2.75 | 4.81 | 5.3 |
| CCGATTAACATCAGGGGTTTTTATGATGTTAATCGGGTCTTGATTCGCTTGACGCTGCTG | 8.01 | 8.52 | 7.26 | 2.38 | 8.58 | 7.14 | 7.21 |
| CCGATTAACATCAAGGGGGGTATTGATGTTAATCGGGTCTTGATTCGCTTGACGCTGCTG | 6 | 4.4 | 3.99 | 4.22 | 5.14 | 5.2 | 4.8 |
| CCGATTAACATCAAAATGTCCCCTGATGTTAATCGGGTCTTGATTCGCTTGACGCTGCTG | 6.81 | 6.47 | 7.12 | 5.57 | 6.24 | 5.89 | 5.58 |
| CCGATTAACATCAAAACACTCCCTGATGTTAATCGGGTCTTGATTCGCTTGACGCTGCTG | 2.25 | 3.3 | 2.69 | 2.06 | 1.28 | 4.45 | 2.59 |
